{"source": "paper PMC11006913", "assay_in_all_cases": "PBM; 200 nM protein, PBS", "conditions_in_all_cases": "dsDNA, one strand shown", "key": {"VENTX [1]": {"target": "T1, VENTX (Homo sapiens, UniProt O95231 78-163, R121Q)", "T1 sequence": "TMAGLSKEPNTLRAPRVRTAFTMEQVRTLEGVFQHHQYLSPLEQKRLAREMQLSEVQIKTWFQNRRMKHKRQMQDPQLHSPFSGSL"}, "SIX6 [2]": {"target": "T2, SIX6 (Homo sapiens, UniProt O95475 114-200, L167I)", "T2 sequence": "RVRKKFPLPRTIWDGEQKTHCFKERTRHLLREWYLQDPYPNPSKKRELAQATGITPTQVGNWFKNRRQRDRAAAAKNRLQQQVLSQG"}, "VENTX [3]": {"target": "T3, VENTX (Homo sapiens, UniProt O95231 78-163)", "T3 sequence": "T1 sequence with Q44R"}, "SIX6 [4]": {"target": "T4, SIX6 (Homo sapiens, UniProt O95475 114-200, L143V)", "T4 sequence": "T2 sequence with L30V, I54L"}, "SIX6 [5]": {"target": "T5, SIX6 (Homo sapiens, UniProt O95475 114-200, H141N)", "T5 sequence": "T2 sequence with H28N, I54L"}, "SIX6 [6]": {"target": "T6, SIX6 (Homo sapiens, UniProt O95475 114-200, T165P)", "T6 sequence": "T2 sequence with T52P, I54L"}, "VENTX [7]": {"target": "T7, VENTX (Homo sapiens, UniProt O95231 78-163, Y115F)", "T7 sequence": "T1 sequence with Y38F, Q44R"}, "SIX6 [8]": {"target": "T8, SIX6 (Homo sapiens, UniProt O95475 114-200, L167M)", "T8 sequence": "T2 sequence with I54M"}, "SIX6 [9]": {"target": "T9, SIX6 (Homo sapiens, UniProt O95475 114-200, L143M)", "T9 sequence": "T2 sequence with L30M, I54L"}, "SIX6 [10]": {"target": "T10, SIX6 (Homo sapiens, UniProt O95475 114-200, L143I)", "T10 sequence": "T2 sequence with L30I, I54L"}, "SIX6 [11]": {"target": "T11, SIX6 (Homo sapiens, UniProt O95475 114-200, T165G)", "T11 sequence": "T2 sequence with T52G, I54L"}, "SIX6 [12]": {"target": "T12, SIX6 (Homo sapiens, UniProt O95475 114-200, T139Q)", "T12 sequence": "T2 sequence with T26Q, I54L"}, "SIX6 [13]": {"target": "T13, SIX6 (Homo sapiens, UniProt O95475 114-200, T165A)", "T13 sequence": "T2 sequence with T52A, I54L"}, "SIX6 [14]": {"target": "T14, SIX6 (Homo sapiens, UniProt O95475 114-200, L167V)", "T14 sequence": "T2 sequence with I54V"}, "SIX6 [15]": {"target": "T15, SIX6 (Homo sapiens, UniProt O95475 114-200)", "T15 sequence": "T2 sequence with I54L"}, "SIX6 [16]": {"target": "T16, SIX6 (Homo sapiens, UniProt O95475 114-200, T165I)", "T16 sequence": "T2 sequence with T52I, I54L"}, "HOXC9 [17]": {"target": "HOXC9 (Homo sapiens, UniProt P31274 178-260, K195R)", "sequence (P31274 178-260 K195R)": "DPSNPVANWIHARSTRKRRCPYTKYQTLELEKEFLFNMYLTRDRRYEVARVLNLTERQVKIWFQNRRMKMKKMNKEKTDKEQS"}, "HOXC9 [18]": {"target": "HOXC9 (Homo sapiens, UniProt P31274 178-260)", "sequence (P31274 178-260)": "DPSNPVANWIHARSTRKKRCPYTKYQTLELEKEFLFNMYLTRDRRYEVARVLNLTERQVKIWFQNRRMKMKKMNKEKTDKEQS"}, "PITX2": {"target": "PITX2 (Homo sapiens, UniProt Q99697 72-157)"}, "HOXC9 [19]": {"target": "HOXC9 (Homo sapiens, UniProt P31274 178-260, R193K)", "sequence (P31274 178-260 R193K)": "as the sequence (P31274 178-260) above, with R16K counted along it"}, "HOXC9 [20]": {"target": "HOXC9 (Homo sapiens, UniProt P31274 178-260, R222W)", "sequence (P31274 178-260 R222W)": "as the sequence (P31274 178-260) above, with R45W counted along it"}, "PAX4 [21]": {"target": "T17, PAX4 (Homo sapiens, UniProt O43316 9-242, R200K)", "T17 sequence": "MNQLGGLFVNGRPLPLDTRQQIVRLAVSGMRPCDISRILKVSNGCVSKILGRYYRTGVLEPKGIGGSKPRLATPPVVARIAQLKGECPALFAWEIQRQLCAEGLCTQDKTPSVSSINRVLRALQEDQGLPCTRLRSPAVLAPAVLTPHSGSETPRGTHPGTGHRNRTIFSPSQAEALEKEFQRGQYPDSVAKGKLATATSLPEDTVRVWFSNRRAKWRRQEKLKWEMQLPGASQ"}, "PAX4 [22]": {"target": "T18, PAX4 (Homo sapiens, UniProt O43316 9-242)", "T18 sequence": "T17 sequence with K192R"}, "HOXB9 [23]": {"target": "HOXB9 (Homo sapiens, UniProt P17482 171-250)", "sequence (P17482 171-250)": "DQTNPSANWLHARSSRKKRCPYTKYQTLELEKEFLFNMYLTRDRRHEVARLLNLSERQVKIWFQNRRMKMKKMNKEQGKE"}, "PAX4 [24]": {"target": "T19, PAX4 (Homo sapiens, UniProt O43316 9-242, R200Q)", "T19 sequence": "T17 sequence with K192Q"}, "PAX4 [25]": {"target": "T20, PAX4 (Homo sapiens, UniProt O43316 9-242, F177V)", "T20 sequence": "T17 sequence with F169V, K192R"}, "PAX4 [26]": {"target": "T21, PAX4 (Homo sapiens, UniProt O43316 9-242, F177Y)", "T21 sequence": "T17 sequence with F169Y, K192R"}, "HOXB9 [27]": {"target": "HOXB9 (Homo sapiens, UniProt P17482 171-250, R186Q)", "sequence (P17482 171-250 R186Q)": "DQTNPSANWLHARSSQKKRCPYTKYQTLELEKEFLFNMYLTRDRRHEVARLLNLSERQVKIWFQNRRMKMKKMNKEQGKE"}, "PAX4 [28]": {"target": "T22, PAX4 (Homo sapiens, UniProt O43316 9-242, R227W)", "T22 sequence": "T17 sequence with K192R, R219W"}, "HOXA7 [29]": {"target": "HOXA7 (Homo sapiens, UniProt P31268 116-202)", "sequence (P31268 116-202)": "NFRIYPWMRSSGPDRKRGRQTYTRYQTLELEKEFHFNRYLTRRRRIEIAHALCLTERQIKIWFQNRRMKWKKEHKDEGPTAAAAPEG"}, "HOXB6 [30]": {"target": "HOXB6 (Homo sapiens, UniProt P17509 132-218, K202E)", "sequence (P17509 132-218 K202E)": "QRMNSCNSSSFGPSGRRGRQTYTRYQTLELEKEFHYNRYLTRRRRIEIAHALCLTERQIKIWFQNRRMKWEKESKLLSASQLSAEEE"}, "HOXA7 [31]": {"target": "HOXA7 (Homo sapiens, UniProt P31268 116-202, W177C)", "sequence (P31268 116-202 W177C)": "as the sequence (P31268 116-202) above, with W62C counted along it"}, "HOXB6 [32]": {"target": "HOXB6 (Homo sapiens, UniProt P17509 132-218)", "sequence (P17509 132-218)": "as the sequence (P17509 132-218 K202E) above, with E71K counted along it"}}, "note": "Substitutions are numbered along the chain they refer to.", "data": [{"sequence": "AATGATAC", "values": [{"measurement": "binding signal", "setting": "VENTX [1]", "value": "9.95 upbm affinity estimate (log intensity, higher = more binding, comparable within an allelic series)"}, {"measurement": "binding signal", "setting": "SIX6 [2]", "value": "11.5 upbm affinity estimate (log intensity, higher = more binding, comparable within an allelic series)"}, {"measurement": "binding signal", "setting": "VENTX [3]", "value": "10.2 upbm affinity estimate (log intensity, higher = more binding, comparable within an allelic series)"}, {"measurement": "binding signal", "setting": "SIX6 [4]", "value": "10.6 upbm affinity estimate (log intensity, higher = more binding, comparable within an allelic series)"}, {"measurement": "binding signal", "setting": "SIX6 [5]", "value": "11.5 upbm affinity estimate (log intensity, higher = more binding, comparable within an allelic series)"}, {"measurement": "binding signal", "setting": "SIX6 [6]", "value": "10.1 upbm affinity estimate (log intensity, higher = more binding, comparable within an allelic series)"}, {"measurement": "binding signal", "setting": "VENTX [7]", "value": "9.98 upbm affinity estimate (log intensity, higher = more binding, comparable within an allelic series)"}, {"measurement": "binding signal", "setting": "SIX6 [8]", "value": "11 upbm affinity estimate (log intensity, higher = more binding, comparable within an allelic series)"}, {"measurement": "binding signal", "setting": "SIX6 [9]", "value": "11.3 upbm affinity estimate (log intensity, higher = more binding, comparable within an allelic series)"}, {"measurement": "binding signal", "setting": "SIX6 [10]", "value": "10.6 upbm affinity estimate (log intensity, higher = more binding, comparable within an allelic series)"}, {"measurement": "binding signal", "setting": "SIX6 [11]", "value": "11.5 upbm affinity estimate (log intensity, higher = more binding, comparable within an allelic series)"}, {"measurement": "binding signal", "setting": "SIX6 [12]", "value": "11.3 upbm affinity estimate (log intensity, higher = more binding, comparable within an allelic series)"}, {"measurement": "binding signal", "setting": "SIX6 [13]", "value": "11.4 upbm affinity estimate (log intensity, higher = more binding, comparable within an allelic series)"}, {"measurement": "binding signal", "setting": "SIX6 [14]", "value": "11.3 upbm affinity estimate (log intensity, higher = more binding, comparable within an allelic series)"}, {"measurement": "binding signal", "setting": "SIX6 [15]", "value": "11.2 upbm affinity estimate (log intensity, higher = more binding, comparable within an allelic series)"}, {"measurement": "binding signal", "setting": "SIX6 [16]", "value": "11.3 upbm affinity estimate (log intensity, higher = more binding, comparable within an allelic series)"}]}, {"sequence": "CGGGCACG", "values": [{"measurement": "binding signal", "setting": "VENTX [1]", "value": "7.97 upbm affinity estimate (log intensity, higher = more binding, comparable within an allelic series)"}, {"measurement": "binding signal", "setting": "HOXC9 [17]", "value": "9.61 upbm affinity estimate (log intensity, higher = more binding, comparable within an allelic series)"}, {"measurement": "binding signal", "setting": "VENTX [3]", "value": "7.98 upbm affinity estimate (log intensity, higher = more binding, comparable within an allelic series)"}, {"measurement": "binding signal", "setting": "VENTX [7]", "value": "8.07 upbm affinity estimate (log intensity, higher = more binding, comparable within an allelic series)"}, {"measurement": "binding signal", "setting": "HOXC9 [18]", "value": "9.57 upbm affinity estimate (log intensity, higher = more binding, comparable within an allelic series)"}, {"measurement": "binding signal", "setting": "PITX2", "value": "8.22 upbm affinity estimate (log intensity, higher = more binding, comparable within an allelic series)"}, {"measurement": "binding signal", "setting": "HOXC9 [19]", "value": "9.49 upbm affinity estimate (log intensity, higher = more binding, comparable within an allelic series)"}, {"measurement": "binding signal", "setting": "HOXC9 [20]", "value": "9.66 upbm affinity estimate (log intensity, higher = more binding, comparable within an allelic series)"}]}, {"sequence": "CGAGCCAC", "values": [{"measurement": "binding signal", "setting": "VENTX [1]", "value": "8.17 upbm affinity estimate (log intensity, higher = more binding, comparable within an allelic series)"}, {"measurement": "binding signal", "setting": "VENTX [3]", "value": "8.51 upbm affinity estimate (log intensity, higher = more binding, comparable within an allelic series)"}, {"measurement": "binding signal", "setting": "VENTX [7]", "value": "8.31 upbm affinity estimate (log intensity, higher = more binding, comparable within an allelic series)"}]}, {"sequence": "AAGTAAAC", "values": [{"measurement": "binding signal", "setting": "VENTX [1]", "value": "9.37 upbm affinity estimate (log intensity, higher = more binding, comparable within an allelic series)"}, {"measurement": "binding signal", "setting": "VENTX [3]", "value": "9.73 upbm affinity estimate (log intensity, higher = more binding, comparable within an allelic series)"}]}, {"sequence": "CCGAATTA", "values": [{"measurement": "binding signal", "setting": "VENTX [1]", "value": "10.1 upbm affinity estimate (log intensity, higher = more binding, comparable within an allelic series)"}, {"measurement": "binding signal", "setting": "VENTX [3]", "value": "10.6 upbm affinity estimate (log intensity, higher = more binding, comparable within an allelic series)"}, {"measurement": "binding signal", "setting": "PAX4 [21]", "value": "11.8 upbm affinity estimate (log intensity, higher = more binding, comparable within an allelic series)"}, {"measurement": "binding signal", "setting": "VENTX [7]", "value": "9.98 upbm affinity estimate (log intensity, higher = more binding, comparable within an allelic series)"}, {"measurement": "binding signal", "setting": "PAX4 [22]", "value": "12.4 upbm affinity estimate (log intensity, higher = more binding, comparable within an allelic series)"}, {"measurement": "binding signal", "setting": "HOXB9 [23]", "value": "10.1 upbm affinity estimate (log intensity, higher = more binding, comparable within an allelic series)"}, {"measurement": "binding signal", "setting": "PAX4 [24]", "value": "11.8 upbm affinity estimate (log intensity, higher = more binding, comparable within an allelic series)"}, {"measurement": "binding signal", "setting": "PAX4 [25]", "value": "10.4 upbm affinity estimate (log intensity, higher = more binding, comparable within an allelic series)"}, {"measurement": "binding signal", "setting": "PAX4 [26]", "value": "11.1 upbm affinity estimate (log intensity, higher = more binding, comparable within an allelic series)"}, {"measurement": "binding signal", "setting": "HOXB9 [27]", "value": "10 upbm affinity estimate (log intensity, higher = more binding, comparable within an allelic series)"}, {"measurement": "binding signal", "setting": "PAX4 [28]", "value": "10.9 upbm affinity estimate (log intensity, higher = more binding, comparable within an allelic series)"}]}, {"sequence": "ACCCATTA", "values": [{"measurement": "binding signal", "setting": "VENTX [1]", "value": "12.1 upbm affinity estimate (log intensity, higher = more binding, comparable within an allelic series)"}, {"measurement": "binding signal", "setting": "VENTX [3]", "value": "12.9 upbm affinity estimate (log intensity, higher = more binding, comparable within an allelic series)"}, {"measurement": "binding signal", "setting": "HOXA7 [29]", "value": "11.2 upbm affinity estimate (log intensity, higher = more binding, comparable within an allelic series)"}, {"measurement": "binding signal", "setting": "VENTX [7]", "value": "11.7 upbm affinity estimate (log intensity, higher = more binding, comparable within an allelic series)"}, {"measurement": "binding signal", "setting": "HOXB6 [30]", "value": "9.84 upbm affinity estimate (log intensity, higher = more binding, comparable within an allelic series)"}, {"measurement": "binding signal", "setting": "HOXA7 [31]", "value": "8.76 upbm affinity estimate (log intensity, higher = more binding, comparable within an allelic series)"}, {"measurement": "binding signal", "setting": "HOXB6 [32]", "value": "11.8 upbm affinity estimate (log intensity, higher = more binding, comparable within an allelic series)"}]}]}
